# Test results as given in PubChem BioAssay AID1851 (National Center for Advancing Translational Sciences (NCATS), 2009).
# The campaign covered roughly 16,000 compounds. About 2,600 (16%) were called active. About 20% were inconclusive and are not listed. Calls come from the whole dose curve; as a rule, active = well fitted curve in the direction sought with a large enough effect; inconclusive = small, poorly fitted or top-dose-only effect, or effect the other way; inactive = no such curve, though single readings can be large or run the other way. The list is a sample of the results.
# Target: Cytochrome P450 2D6 (Homo sapiens) (UniProt P10635)
# Sequence (P10635 whole entry, looked up): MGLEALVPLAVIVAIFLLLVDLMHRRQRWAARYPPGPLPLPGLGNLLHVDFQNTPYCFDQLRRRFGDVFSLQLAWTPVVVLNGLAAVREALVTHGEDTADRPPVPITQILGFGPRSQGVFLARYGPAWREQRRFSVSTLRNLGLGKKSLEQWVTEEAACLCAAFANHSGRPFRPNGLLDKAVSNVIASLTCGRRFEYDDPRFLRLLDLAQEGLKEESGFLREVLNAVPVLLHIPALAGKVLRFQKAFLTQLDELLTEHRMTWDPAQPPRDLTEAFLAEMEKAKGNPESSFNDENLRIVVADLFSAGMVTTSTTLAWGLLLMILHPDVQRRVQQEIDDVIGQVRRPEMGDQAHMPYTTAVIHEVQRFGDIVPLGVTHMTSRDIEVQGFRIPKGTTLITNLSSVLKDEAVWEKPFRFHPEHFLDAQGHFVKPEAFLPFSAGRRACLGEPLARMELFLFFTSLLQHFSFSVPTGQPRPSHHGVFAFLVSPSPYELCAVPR
# Experiment: Cytochrome panel assay with activity outcomes
# Details: recombinant CYP, pro-luciferin dealkylation, luminescence, p450-cyp2d6; series mostly up to 57.1 µM; activity, negative = inhibition: at the top concentration
# % is set by controls: 0 for no effect and ±100 for the full control effect.
SMILES,"activity, negative = inhibition",AC50
COc1cc2c(c(O)c1OC)C(=O)C(OC)CCC2 (stereo unspecified),9.33% (inactive),–
CC1(C)c2ssc(=S)c2-c2ccccc2N1C(=O)CSC1=NCCS1,-7.47% (inactive),–
Cc1cc(NC(=O)C2=C(O)c3ccccc3S(=O)(=O)N2C)no1,-6.72% [at 25.6 µM] (inactive),–
CS(=O)(=O)c1cnc2c(-c3ccc(F)cc3)cnn2c1N,0.896% (inactive),–
C#CCCCO/N=C1/[C@H]2O[C@@H]2[C@@H](O)[C@H]2[C@H]1CCn1c(=O)n([C@@H](CC)c3ccccc3)c(=O)n12,-15.4% [at 11.4 µM] (inactive),–
COC(=O)CSc1cc(C(F)(F)F)nc(-c2ccccn2)n1,6.24% (inactive),–
COC(=O)c1sc2ccccc2c1-n1cccc1C(=O)C(=O)Nc1ccc(Cl)cc1,33.3% (inactive),–
CC(C)CO/N=C1/C[C@@H](O)[C@@H](O)[C@@H]2[C@@H]3C(=O)N(Cc4ccc5c(c4)OCO5)C(=O)[C@H]3CC[C@@H]12,-15.9% [at 11.4 µM] (inactive),–
CC(C)CC(=O)Nc1ccccc1-c1nnn(CC(=O)N2CCc3ccccc3C2)n1,-23.8% (inactive),–
Cc1cc(C)c(NC(=O)C[C@H](CC(=O)O)c2cccc3ccccc23)c(C(=O)N2CCC3(CCCC3)CC2)c1,5.85% (inactive),–
CCCC(=O)Nc1nc(C(=O)OCC)cs1,-5.9% (inactive),–
C=CCOc1cccc(/C=N/NC(=O)C(=O)NCc2ccco2)c1,-29.4% (inactive),–
Cc1ccc(NC(=O)/C(=C\c2cccnc2)NC(=O)c2ccco2)cc1,-15.6% (inactive),–
CC(=O)N1CCC(=O)N(C(C)C)c2ccccc21,–,3.16 µM (active)
CSc1ccc(CNc2ccc(C)c(C)c2)cc1,–,11.2 µM (active)
CC(C)(C)CNC(CO)C12CC3CC(CC(C3)C1)C2 (stereo unspecified),–,10 µM (active)
c1ccc(C[n+]2cccc(-c3cc4ccccc4[nH]3)c2)cc1,–,1.26 µM (active)
CCN(/C=N/c1sc2c(c1C#N)CCCCC2)CC,-33.3% (inactive),–
COc1ccc(O[C@H]2C=C[C@@H](c3ccccc3)O[C@H]2CO/N=C(/C)CCC(=O)OC[C@@H]2O[C@H](c3ccccc3)C=C[C@@H]2Oc2ccc(OC)cc2)cc1,8.39% [at 11.4 µM] (inactive),–
CC(=O)CSc1nnc(Cc2ccc([N+](=O)[O-])cc2)o1,-6.4% (inactive),–
CCOc1ccc(N2C(=O)C3C4C=CC(CC4)C3C2=O)c([N+](=O)[O-])c1 (stereo unspecified),–,11.2 µM (active)
COc1ccc(NC(=O)COC(=O)c2c3c(nc4ccccc24)CCCC3)cc1,-28.1% (inactive),–

SMILES,"activity, negative = inhibition",AC50
CCc1ccc(CN(C(=O)c2cc3ccccc3oc2=O)C2CCS(=O)(=O)C2)cc1 (stereo unspecified),–,inactive
CCCCN(CC)S(=O)(=O)N1CCC(C(=O)NCCCN2CCOCC2)CC1,-4.19% (inactive),–
Cc1noc(C)c1C(=O)N1CCC[C@@]2(CCN(C(=O)NC(C)C)C2)C1,3.36% (inactive),–
CC(C)NC1(C(N)=O)CCN(Cc2ccccc2)CC1,–,0.631 µM (active)
COC(=O)N1CCC2(CCN(Cc3ccccc3OC)CC2)CC1,–,2 µM (active)
CCC[C@H]1C(=O)N2C(N(C)C)=Nc3ccc(C)cc3N2C1=O,-3.99% [at 25.6 µM] (inactive),–
O=C(O)Cc1c[nH]c2ccc(O)cc12,3.43% (inactive),–
Nc1ccc2[nH]cc(CCC(=O)O)c2c1,5.9% [at 11.4 µM] (inactive),–
COc1cc(CNn2nnnc2N)ccc1OCc1c(Cl)cccc1Cl,0.965% (inactive),–
COc1ccc(C(=O)N2CCC[C@@]3(CCN(Cc4ccc(C#N)cc4)C3)C2)cc1,-17.5% (inactive),–
CO[C@H]1[C@@H](OC(N)=O)[C@H](O)[C@@H](Oc2ccc3c(O)c(NC(=O)c4ccc(O)c(CC=C(C)C)c4)c(=O)oc3c2C)OC1(C)C,-8.34% [at 25.6 µM] (inactive),–
COc1cccc(N=Cc2c[nH][nH]c2=O)c1,–,inactive
CCOc1ccc(C(C)=O)cc1N1C(=O)C2C3C=CC(C3=C(C)C)C2C1=O (stereo unspecified),-2.5% (inactive),–
Cc1cccc(NC(=O)Cn2cccc2)c1,-5.49% (inactive),–
O=C(NNc1nc2ccccc2s1)c1ccccc1F,-25.1% (inactive),–
CC(Cc1ccccc1)NC(=O)CSc1nc2nc3c(cc2c(=O)n1-c1ccccc1)COC(C)(C)C3 (stereo unspecified),-28.9% (inactive),–
CCOC(=O)c1cc(-c2ccc(Cl)cc2)nc2c1c(C)nn2CCC#N,-25.2% (inactive),–
CN1CCN(/C=N/C2=C(C#N)C(c3ccccc3)C3=C(CC(C)(C)CC3=O)O2)CC1 (stereo unspecified),5.01% (inactive),–
COc1ccc(/C=C/c2ccncc2)cc1,–,8.91 µM (active)
Cn1nc(C(F)(F)F)c(/C=N/OC(=O)c2ccccc2Cl)c1SCc1ccc(Cl)cc1,-27.3% (inactive),–
COc1ccccc1-c1nccc(NCc2ccccc2)n1,–,3.98 µM (active)
C/C(N)=C(/C#N)C(=O)COc1ncnc2ccc(Br)cc12,-0.639% (inactive),–

SMILES,"activity, negative = inhibition",AC50
CN1CCN(S(=O)(=O)c2cc([N+](=O)[O-])ccc2N2CCCCCC2)CC1,-22.5% (inactive),–
COc1cccc(Nc2ncc3ncc(=O)n(C)c3n2)c1,-4.79% (inactive),–
O=C1C(=O)N(Cc2ccc(Cl)c(Cl)c2)c2ccccc21,–,3.98 µM (active)
CCOC(=O)C1=C(C)NC(=S)NC1c1cccc(O)c1 (stereo unspecified),-8.2% (inactive),–
CC(=O)Nc1ccc2c(c1)OCCOCCOc1cc(NC(C)=O)ccc1OCCOCCOCCO2,-24.6% (inactive),–
CCC#CCOCC(=O)Nc1ccccc1,0.758% (inactive),–
CCCN(CCC)S(=O)(=O)c1ccc(C(=O)O)cc1,1.42% [at 25.6 µM] (inactive),–
CCCCCCCCOC1OC(CO)C(O)C(O)C1NC(C)=O (stereo unspecified),10% (inactive),–
CCCCOc1ccc(C(=O)N/C(=C\c2cccc([N+](=O)[O-])c2)C(=O)OCCC)cc1,0.716% (inactive),–
N#CC1(Nc2ccc(-c3ccc(NC4(C#N)CCCC4)cc3)cc2)CCCC1,8.6% [at 11.4 µM] (inactive),–
COc1ccc2c(C)cc(N3CCOCC3)nc2c1,-26.1% (inactive),–
CN(C)CCN1C(=O)C(O)=C(C(=O)c2cc3ccccc3o2)C1c1cccc(Br)c1 (stereo unspecified),-8.66% (inactive),–
O=C(CSc1nc2nc(-c3cccs3)cc(C(F)(F)F)c2c(=O)[nH]1)NCc1ccco1,10.3% (inactive),–
COCCn1nc2cc(C(=O)NCc3cc(C(F)(F)F)cc(C(F)(F)F)c3)ccc2c1OC,–,2.51 µM (active)
COc1cccc(CNCCNC(=O)c2nonc2N)c1,–,3.16 µM (active)
N[C@H](CCC(=O)NCC(=O)O)C(=O)O,6.41% (inactive),–
COc1ccccc1CCn1c(=O)c(-c2ccc(F)cc2)nc2cncnc21,12.9% (inactive),–
CN1CCN(c2ncncc2-c2ccc(N(C)C)cc2)CC1,–,10 µM (active)
Cc1ccccc1NC(=O)CSc1nc(N2CCCCC2)nc(N2CCCCC2)n1,14.4% (inactive),–
CS(=O)(=O)Nc1ccc([N+](=O)[O-])cc1OC1CCCCC1,–,0.0501 µM (active)
c1ccc(Cn2c(CN3CCCC3)nc3ccccc32)cc1,–,8.91 µM (active)
CC(=O)Nc1nc2ccccc2n1Cc1ccccc1,-11.8% (inactive),–
